Measurements from PubChem BioAssay (NCATS).
Values joined by “and” are separate entries in the source; they are usually repeats but may differ in a detail not shown here. Equal values may be shown once. Inconclusive results are not listed. Active and inactive are the calls of the source. Unless noted, calls follow the shape of the dose curve; as a rule, active = well fitted curve in either direction with a large enough effect (not every such curve was filed as active); inconclusive = small, poorly fitted or top-dose-only effect, or another doubt; inactive = flat fitted curve, though single readings scatter.

Assays:
[1] = Stat Signaling Pathway (AID 446); settings: ME-180 (cervical carcinoma) SIE beta-lactamase reporter, IL-6 stimulated, 5 h; series mostly up to 17.2 µM;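 also: ME-180 cervical cancer cells given 40 pM IL-6 alongside compound; SIE-controlled beta-lactamase reporter measured as 460/530 nm FRET emission ratio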
Outline: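 IL-6/STAT signaling read in ME-180 cells via an SIE beta-lactamase reporter. Stimulus was 40 pM IL-6 (its AC50) for 5 hrs, so both activation and inhibition register.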

[2] = biological target: Glucocorticoid receptor (Homo sapiens) (UniProt P04150); assay: GR-GFP Redistribution (AID 450;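 active = compounds whose dose series gives a full or clear partial fitted curve of increased nuclear translocation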; also: potency is read from the fitted curve at half-maximal effect); settings: U2OS GR-GFP nuclear translocation, laser cytometry, 2 h
Sequence of Glucocorticoid receptor (Homo sapiens) (P04150 whole entry, looked up, the tested form may be a part): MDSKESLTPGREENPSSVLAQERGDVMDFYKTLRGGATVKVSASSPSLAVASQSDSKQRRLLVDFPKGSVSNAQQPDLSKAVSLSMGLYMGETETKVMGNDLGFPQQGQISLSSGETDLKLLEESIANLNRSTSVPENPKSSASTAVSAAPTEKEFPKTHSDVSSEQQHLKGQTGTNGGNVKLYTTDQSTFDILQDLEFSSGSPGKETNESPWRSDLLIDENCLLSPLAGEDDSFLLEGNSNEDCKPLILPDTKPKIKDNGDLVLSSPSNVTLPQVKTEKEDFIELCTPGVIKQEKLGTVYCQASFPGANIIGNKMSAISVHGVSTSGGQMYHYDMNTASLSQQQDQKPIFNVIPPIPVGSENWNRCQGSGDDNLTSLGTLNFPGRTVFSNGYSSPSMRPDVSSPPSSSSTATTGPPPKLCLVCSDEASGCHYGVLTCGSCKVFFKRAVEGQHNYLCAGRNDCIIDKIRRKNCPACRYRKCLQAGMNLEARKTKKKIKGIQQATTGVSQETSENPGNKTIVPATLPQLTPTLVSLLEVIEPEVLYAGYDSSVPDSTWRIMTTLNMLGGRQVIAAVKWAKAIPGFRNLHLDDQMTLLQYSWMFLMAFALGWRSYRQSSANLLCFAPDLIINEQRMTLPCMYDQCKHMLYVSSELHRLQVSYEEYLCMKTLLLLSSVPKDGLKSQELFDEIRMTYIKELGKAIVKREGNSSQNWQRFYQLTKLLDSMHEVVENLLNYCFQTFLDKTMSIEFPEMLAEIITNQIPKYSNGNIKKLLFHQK

[3] = biological target: Glucocorticoid receptor (Homo sapiens) (UniProt P04150); assay: GR-EFC Redistribution (AID 451; calls by dose curve; also: potency is read from the fitted curve at half-maximal effect); settings: CHO-K1 GR-EFC translocation, beta-gal luminescence, 2 h
Outline: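 CHO-K1 cells expressing nuclear EA and GR-ED fragments of b-gal; compounds titrated up to 46 uM final, 2 h at 37 C. GR nuclear translocation read as complemented b-gal luminescence after 1 h RT detection.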

[4] = biological target: Mitogen-activated protein kinase 10 (Mus musculus) (UniProt Q61831); assay: JNK3 AlphaScreen Assay (AID 530); settings: JNK3 lysate, c-Jun phosphorylation; series mostly up to 57.1 µM;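 also: kinase came from lysate of stimulated human HepG2 cells; signal reports phosphorylation of biotinylated GST-cJun 1-79 at Ser73 with 10 µM ATP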
Outline: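 Pre-activated (IL-1β/TNFα) JNK3 in HepG2 lysates phosphorylates biotin-GST-cJun(1-79), 10 uM ATP; anti-phospho-cJun(Ser73) AlphaScreen read at room temperature, pH 7.6 Tris buffer. Compounds pre-incubated 15 min as titrations.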

[5] = biological target: 3',5'-cyclic-AMP phosphodiesterase 4B (Homo sapiens) (UniProt Q07343); assay: qHTS Assay for Inhibitors of PDE-IV (AID 607; active = well fitted activation curve with a large enough effect in the main read-out, with a control signal flat, not every such curve was filed as active); settings: HEK293 ACTOne CNG channel cells, membrane potential fluorescence; series mostly up to 22.9 µM
Sequence of 3',5'-cyclic-AMP phosphodiesterase 4B (Homo sapiens) (Q07343 whole entry, looked up): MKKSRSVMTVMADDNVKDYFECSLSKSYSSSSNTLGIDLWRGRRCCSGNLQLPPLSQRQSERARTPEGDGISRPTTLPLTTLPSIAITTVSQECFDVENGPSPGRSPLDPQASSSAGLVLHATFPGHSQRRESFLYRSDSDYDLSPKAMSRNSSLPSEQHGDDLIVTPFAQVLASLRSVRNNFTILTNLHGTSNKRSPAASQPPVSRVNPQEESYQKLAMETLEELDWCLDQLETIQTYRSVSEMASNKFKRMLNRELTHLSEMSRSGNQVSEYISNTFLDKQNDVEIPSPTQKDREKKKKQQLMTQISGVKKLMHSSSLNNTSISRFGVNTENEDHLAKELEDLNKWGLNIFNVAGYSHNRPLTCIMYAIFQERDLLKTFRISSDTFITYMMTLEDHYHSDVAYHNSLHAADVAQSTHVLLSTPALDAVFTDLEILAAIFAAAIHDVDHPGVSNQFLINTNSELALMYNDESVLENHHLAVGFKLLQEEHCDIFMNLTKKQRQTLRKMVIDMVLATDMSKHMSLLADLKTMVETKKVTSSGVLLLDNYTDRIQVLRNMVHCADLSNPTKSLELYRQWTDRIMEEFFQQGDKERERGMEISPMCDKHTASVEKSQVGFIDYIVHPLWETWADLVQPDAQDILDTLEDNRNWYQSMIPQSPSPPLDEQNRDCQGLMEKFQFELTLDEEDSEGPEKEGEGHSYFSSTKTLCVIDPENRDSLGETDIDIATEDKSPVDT
Outline: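 Live HEK293 cells with a modified cyclic nucleotide-gated (CNG) channel report intracellular cAMP via membrane-potential dye fluorescence (ex 535/em 590 nm). Endogenous PDE-IV was targeted. Compounds were tested at up to 22.9 uM final; RO 20-1724 100 uM served as control.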

Measured: Potency

COCC(=O)O[C@]1(CCN(C)CCCc2nc3ccccc3[nH]2)CCc2cc(F)ccc2[C@@H]1C(C)C
inactive: [1] | [2] > 46 µM | [3] > 46 µM | [4] | [5]

NCCCNCCSP(=O)(O)O
inactive: [1] | [2] > 46 µM | [3] > 46 µM | [4] | [5]

CCCOc1ccccc1-c1nc2n[nH]nc2c(=O)[nH]1
inactive: [1] | [2] > 46 µM and > 20.6 µM | [3] > 46 µM and > 20.6 µM | [4] | [5]

CCC(=O)c1ccc2c(c1)N(CCCN(C)C)c1ccccc1S2
inactive: [1] | [2] > 46 µM | [3] > 46 µM | [4] | [5]

O=C(O)CN(CCOCCOCCN(CC(=O)O)CC(=O)O)CC(=O)O
inactive: [1] | [2] > 46 µM | [3] > 46 µM | [4] | [5]

CC(=O)Oc1cc(C(C)C)c(OCCN(C)C)cc1C
inactive: [1] | [2] > 46 µM and > 20.6 µM | [3] > 46 µM and > 20.6 µM | [4] | [5]

CC(=O)Nc1nnc(S(N)(=O)=O)s1
inactive: [1] | [2] > 46 µM and > 20.6 µM | [3] > 46 µM and > 20.6 µM | [4] | [5]

Brc1c(NC2=NCCN2)ccc2nccnc12
inactive: [1] | [2] > 46 µM and > 20.6 µM | [3] > 46 µM | [4] | [5]

CC1=NS(=O)(=O)c2cc(Cl)ccc2N1
inactive: [1] | [2] > 46 µM and > 20.6 µM | [3] > 46 µM and > 20.6 µM | [4] | [5]

CN(C)C(=O)Oc1ccc[n+](C)c1
inactive: [1] | [2] > 46 µM and > 20.6 µM | [3] > 46 µM | [4] | [5]

O=C(O)CN(CCN(CC(=O)O)CC(=O)O)CCN(CC(=O)O)CC(=O)O
inactive: [1] | [2] > 46 µM and > 20.6 µM | [3] > 46 µM and > 20.6 µM | [4] | [5]

c1cnc(N2CCN(Cc3ccc4c(c3)OCO4)CC2)nc1
inactive: [1] | [2] > 46 µM and > 20.6 µM | [3] > 46 µM and > 20.6 µM | [4] | [5]

FC(F)(F)c1ccccc1-n1ccnc1
inactive: [1] | [2] > 46 µM | [3] > 46 µM | [4] | [5]

c1cc(CN2CCCCC2)cc(OCCCNc2nc3ccccc3s2)c1
inactive: [1] | [2] > 46 µM | [3] > 46 µM | [4] | [5]

O=C(CCCN1CCC(O)(c2cccc(C(F)(F)F)c2)CC1)c1ccc(F)cc1
inactive: [1] | [2] > 46 µM | [3] > 46 µM | [4] | [5]

O=C1NCN(c2ccccc2)C12CCN(CCCC(c1ccc(F)cc1)c1ccc(F)cc1)CC2
inactive: [1] | [2] > 46 µM and > 20.6 µM | [3] > 46 µM and > 20.6 µM | [4] | [5]

CCCCNc1ccc(C(=O)OCCN(C)C)cc1
inactive: [1] | [2] > 46 µM and > 20.6 µM | [3] > 46 µM and > 20.6 µM | [4] | [5]

CCNC(=O)N1CCN(CCCC(c2ccc(F)cc2)c2ccc(F)cc2)CC1
inactive: [1] | [2] > 46 µM | [3] > 46 µM | [4] | [5]

O=C(O)CP(=O)(O)O
inactive: [1] | [2] > 46 µM | [3] > 46 µM and > 9.22 µM | [4] | [5]

CC(C)[N+](C)(CCOC(=O)C1c2ccccc2Oc2ccccc21)C(C)C
inactive: [1] | [2] > 46 µM and > 20.6 µM | [3] > 46 µM and > 20.6 µM | [4] | [5]

CN1CCN(C2=Nc3ccccc3Oc3ccc(Cl)cc32)CC1
inactive: [1] | [2] > 46 µM and > 20.6 µM | [3] > 46 µM and > 20.6 µM | [4] | [5]
